Source: PubChem BioAssay
Shown are actives, neighbours in structure and some others; about 5.8% of the full set was active somewhere.
TRPV1 ag – human TRPV1 agonism | Q8NER1 | TRPV1-expressing cells, Fluo-8 calcium influx, agonist mode | activation, % at 8.33 µM | hit rate 0.19% among 320,000 | AID 540275; in the data active = activation above about 80%; inconclusive = between about 30% and that limit
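TRPV1-expressing cells were cultured overnight at 35.5C and loaded with Fluo-8 calcium dye for 40 to 90 min at room temperature. After a 10 s baseline, compound was added and calcium influx was read kinetically for 3 min (ex 480/em 520 nm).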
RORg inh – ROR gamma (mouse) transcription inhibition; Drosophila S2 Gal4-RORgamma UAS-luciferase reporter, 20 h; AID 2551; Potency, µM (highest dose often 53.6 µM), most hits filed as inhibitors; hit rate 5.4% among 310,000; note: nearly all actives have a fitted effect of over 60% in size
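Stable Schneider cell line, Gal4 DNA-binding domain fused to ROR gamma, UAS-luciferase. Cmpd 1 hr RT → CuSO4 700 uM final → 20 hr RT → luciferase reagent 10 min → luminescence.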
uPA surface inh – blocks generation of uPA at the cell surface | cell surface uPA generation assay, qHTS | Potency, µM (doses to about 38.3 µM), hits mostly inhibitors | hit rate 0.31% among 330,000; active = well fitted inhibition curve with a large enough effect; inconclusive = small, poorly fitted or top-dose-only effect; inactive = no such curve, though single readings can be large or run the other way; tested in mouse RAW 264.7 cells; note: nearly all actives have a fitted effect of over 55% in size
TRPV1 potentiator – enhances activation of the human vanilloid receptor TRPV1. TRPV1-expressing cells, Fluo-8 calcium influx, capsaicin EC20 potentiation. potentiation, % at 8.33 µM. hit rate 0.02% among 320,000. AID 540277; in the data active = potentiation above about 80%; inconclusive = between about 30% and that limit
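Fluo-8 calcium influx in TRPV1-expressing cells, kinetic read (ex 480/em 520 nm). Compound added and read 3 min for agonist activity, followed by capsaicin at EC20 final and 2 min further read for enhancement.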
Gal4-VP16 FLuc – inhibits Gal4-VP16 luciferase reporter, ROR gamma counter-screen | hit rate 3.5% among 310,000 | Drosophila S2 Gal4-VP16 UAS-luciferase, luminescence, 20 h | Potency, µM (titrated, usually from 53.6 µM), usual class: inhibitors | AID 2546;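 note: Gal4-VP16 expression switched on by copper sulfate through the metallothionein promoter; nearly all actives have a fitted effect of over 50% in size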
Each line names hits and unclear results; the compound was inactive in the other large screens. Unless noted, calls come from the whole dose curve; as a rule, active = well fitted curve in the direction sought with a large enough effect; inconclusive = small, poorly fitted or top-dose-only effect, or another doubt; inactive = no such curve, though single readings can be large; an effect the other way counts as inactive or inconclusive.

Cc1nn(-c2cccc(Cl)c2)c(Cl)c1/C=N/NC(=O)c1cccs1	RORg inh inconclusive, Gal4-VP16 FLuc 13µM
COc1ccc(CCNc2ncnc3sccc23)cc1OC	RORg inh inconclusive, Gal4-VP16 FLuc 0.63µM
COc1ccc2ccccc2c1C1NC(=O)NC(C)=C1[N+](=O)[O-] (configuration not stated)	Gal4-VP16 FLuc 11µM
Cc1ccc2oc(-c3ccco3)nc2c1	none
CCOC(=O)N1CCC(n2c(=S)[nH]c3cc(OC)c(OC)cc3c2=O)CC1	RORg inh inconclusive, Gal4-VP16 FLuc 11µM (no result: uPA surface inh)
Cc1cccc(/N=C2/NC(=O)C(Cc3ccccc3)S2)n1 (configuration not stated)	none
O=C(NCc1ccc(/C=N\NC(=O)C(=O)Nc2ccccc2Br)o1)C(=O)Nc1ccccc1	RORg inh 11µM, Gal4-VP16 FLuc inconclusive
O=C(NC(=S)Nc1ccc(N2CCCCC2)cc1)c1ccco1	RORg inh 7.08µM, Gal4-VP16 FLuc 20µM
Oc1c(C(Nc2cccc(C(F)(F)F)c2)c2cccnc2)ccc2cccnc12 (configuration not stated)	RORg inh 2.5µM, Gal4-VP16 FLuc 2.8µM
CCN1C(=O)[C@H]2[C@H]3[C@H](O)[C@H](O)C/C(=N/OC[C@@H](O)COCc4ccco4)[C@H]3CC[C@@H]2C1=O	none (no result: TRPV1 ag, uPA surface inh, TRPV1 potentiator)
CNC[C@@H](Cc1ccccc1)NC[C@@H](CC1CCCCC1)NCCCc1ccccc1	RORg inh inconclusive, uPA surface inh inconclusive, Gal4-VP16 FLuc inconclusive
OCCCNc1cc(-c2ccnc(Nc3cccc(Cl)c3)n2)ccn1	RORg inh 1.8µM, uPA surface inh inconclusive, Gal4-VP16 FLuc 1µM
CC(Sc1nnc(-c2ccc(Cl)cc2Cl)n1Cc1ccccc1)C(=O)Nc1nccs1 (configuration not stated)	RORg inh 11µM
O=C(NN=C1c2ccccc2-c2ccccc21)c1ccccn1	TRPV1 ag inconclusive, RORg inh 3.2µM, Gal4-VP16 FLuc 4.5µM
COC(=O)C1=C(C)[C@@H](O)[C@@H](C)[C@H](c2c(OC)c(OC)c(C)c(OC)c2OC)O1	none (no result: TRPV1 ag, uPA surface inh, TRPV1 potentiator)
CCOCCCNC(=S)NCCCNc1nc2c(C)c(C)ccc2cc1C#N	RORg inh 11.2µM, Gal4-VP16 FLuc inconclusive
Nc1cccnc1Sc1cccc(Cl)c1	none
O=C(N/N=C1\CC(c2ccccc2)Oc2ccccc21)c1ccccn1 (configuration not stated)	RORg inh inconclusive
Cc1ccc(C(=O)c2c[nH]c3c(F)cc(F)cc3c2=O)cc1	none
CCN1C(=S)N[C@@H](c2cccs2)C(C(=O)OC)=C1C	RORg inh 4µM, TRPV1 potentiator inconclusive, Gal4-VP16 FLuc 20µM
CCOC(=O)N1CCN(S(=O)(=O)c2ccc(C(=O)Nc3nnc(CC)o3)cc2)CC1	RORg inh inconclusive, Gal4-VP16 FLuc inconclusive
Cc1c(NC(=S)N/N=C/C=C/c2ccc([N+](=O)[O-])cc2)c(=O)n(-c2ccccc2)n1C	RORg inh 3.2µM, Gal4-VP16 FLuc 11µM
COc1ccc(Cl)cc1NC(=O)c1ccccc1C	none
COc1ncc2nc(-c3cn(C)c4ccccc34)c(=O)n(C[C@H]3CCCO3)c2n1	none (no result: TRPV1 ag, uPA surface inh, TRPV1 potentiator)
COC(=O)c1cccc(Nc2nc3ccccc3nc2C)c1	TRPV1 ag inconclusive, Gal4-VP16 FLuc 13µM
COc1ccc(OC)c(/C=N/NC(=O)c2cc(-c3ccc(C)o3)nc3ccccc23)c1	RORg inh inconclusive, uPA surface inh inconclusive, Gal4-VP16 FLuc inconclusive
C#CC[N+](C)(C)CCCCCCCCCC	RORg inh inconclusive
COc1ccc2[nH]c(C)c(CCNC(=S)Nc3ccccc3OC)c2c1	RORg inh 10µM
COC(=O)[C@H](Cc1ccccc1)NC(=O)O[C@@H]1Cc2cc(OC)ccc2O[C@H]1c1cccc(OC)c1	none (no result: TRPV1 ag, uPA surface inh, TRPV1 potentiator)
O=C1CC(Sc2nnnn2-c2ccccc2)C(=O)N1c1cccc(Cl)c1 (configuration not stated)	RORg inh 3.55µM, Gal4-VP16 FLuc 3.16µM
COc1cccc(N=C(N)N)c1	none
COc1ccc(N2CCC(CNC(=S)Nc3cccc(OC)c3)C2)cc1 (configuration not stated)	RORg inh 3.2µM, Gal4-VP16 FLuc 5.6µM (no result: uPA surface inh)
